PubChem BioAssay AID1030 (National Center for Advancing Translational Sciences (NCATS), 2008)
Among all 220,000 compounds or so, about 16,000 (7.3%) were called active. Not shown: some 25% with an inconclusive outcome. The sample holds actives, similar compounds and a random draw of the others, so the mix is not that of the screen. The call rests on the fitted dose curve; in most records, active means well fitted inhibition curve with a large enough effect (not every such curve was filed as active); inconclusive means small, poorly fitted or top-dose-only effect, or another doubt; inactive means no such curve, though single readings can be large or run the other way.

Target: Aldehyde dehydrogenase 1A1 (Homo sapiens) (UniProt P00352)
Sequence (P00352 whole entry, looked up): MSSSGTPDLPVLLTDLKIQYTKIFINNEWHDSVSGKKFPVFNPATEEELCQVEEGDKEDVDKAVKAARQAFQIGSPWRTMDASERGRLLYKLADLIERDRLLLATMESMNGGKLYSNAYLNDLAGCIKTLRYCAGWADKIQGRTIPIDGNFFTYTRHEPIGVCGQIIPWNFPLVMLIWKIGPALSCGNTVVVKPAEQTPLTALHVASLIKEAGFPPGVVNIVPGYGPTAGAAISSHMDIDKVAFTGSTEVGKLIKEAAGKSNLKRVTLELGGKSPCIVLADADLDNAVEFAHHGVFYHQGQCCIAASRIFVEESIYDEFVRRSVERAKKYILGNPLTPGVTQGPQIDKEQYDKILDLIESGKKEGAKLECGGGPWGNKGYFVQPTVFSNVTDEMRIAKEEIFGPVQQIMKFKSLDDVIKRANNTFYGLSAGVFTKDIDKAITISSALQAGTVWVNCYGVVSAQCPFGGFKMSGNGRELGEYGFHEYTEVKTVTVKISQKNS
Assay: qHTS Assay for Inhibitors of Aldehyde Dehydrogenase 1 (ALDH1A1);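 on activity, negative = inhibition: plate controls were no enzyme wells and a reference inhibitor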
Settings: Purified ALDH1A1, NADH fluorescence, propionaldehyde substrate; series mostly up to 75.3 µM; activity, negative = inhibition: at the top concentration
Potency means the concentration at half of the fitted maximal effect.

Row | Compound | activity, negative = inhibition | Potency
1 | CCOc1ccc(C(=O)Nc2cccc(SC)c2)cc1 | 2.45% (inactive) | 
2 | CCn1cc(C(=O)NCC2CCCO2)c(=O)c2cc(S(=O)(=O)N3CCCCC3)ccc21 (centres undefined) |  | 15.8 µM (active)
3 | CN(C)CCCCCN(C)Cc1cc2ccccc2o1 | 1.86% (inactive) | 
4 | CCN(C(=O)CSc1nc2ccccc2n1CC)C1CCS(=O)(=O)C1 (centres undefined) | 6.03% (inactive) | 
5 | CCCn1c(=S)[nH]c2ccc(C(F)(F)F)cc21 |  | 17.8 µM (active)
6 | COC(=O)c1cc(NC(=O)c2ccco2)ccc1N1CCOCC1 | -6.16% (inactive) | 
7 | COc1ccc(C)cc1NC(=O)CSc1ccc(Cl)cc1 | -6.49% (inactive) | 
8 | CCOCCCNC(=O)c1c[nH]c2cc(C)ccc2c1=O | -4.04% (inactive) | 
9 | COc1cccc(C(=O)Nc2nc3ccc(S(C)(=O)=O)cc3s2)c1 | -1.22% (inactive) | 
10 | CCc1ccc(CN(C)Cc2nc(Cc3ccccc3)no2)nc1 | -4.1% (inactive) | 
11 | CCOC(=O)c1ccccc1NC(=O)CSc1nc2ccccc2c(=O)[nH]1 | -3.53% (inactive) | 
12 | Cc1cccc(NC(=O)CN2C(=O)c3ccccc3C2=O)c1C | 11.6% (inactive) | 
13 | COc1ccc(Cn2c(=O)cc(C)[nH]c2=S)cc1 | -0.953% (inactive) | 
14 | Cc1ccc(C(C)(C)C)c(OCCCCN2CCCC2)c1 | -7.93% (inactive) | 
15 | COc1ccc(C(=O)N2CCC(C(=O)Nc3ccc(C)cc3)CC2)cc1 | -1.59% (inactive) | 
16 | CCCn1nc(Oc2nc(NC(C)C)nc(N(C)C)n2)ccc1=O | -0.45% (inactive) | 
17 | C[C@H](NC(=O)c1ccccc1Cl)C(=O)OCCOc1cccc(Cl)c1 | 4.04% (inactive) | 
18 | C=C1O[C@@](CO)(n2cnc3c(N)ncnc32)[C@H](O)[C@@H]1O | -5.99% (inactive) | 
19 | O=C(COC(=O)CC1CC2CCC1C2)NC(=O)NC1CCCC1 (centres undefined) | -3.73% (inactive) | 
20 | COCCN(Cc1nc(-c2ccc(C(F)(F)F)cc2)no1)C(C)C | -1.16% (inactive) | 
21 | O=C(CNS(=O)(=O)c1ccc(Br)s1)N1CCN(C(=O)c2ccco2)CC1 |  | 39.8 µM (active)
22 | COc1ccc2nc(Nc3nc(-c4cc5ccccc5oc4=O)cs3)sc2c1 | 1.54% (inactive) | 
23 | Cc1cc(C)c(C(N)=O)c(Cl)n1 | 3.59% (inactive) | 
24 | CCCCN=C1C([N+](=O)[O-])=CC=C2C1=NC1(CCCCC1)N2O |  | 1.41 µM (active)
25 | CC1=C/C(=N\S(=O)(=O)c2ccccc2)C(C(C)C)=CC1=O | -11.8% (inactive) | 
26 | CCOC(=O)/C=C/C(=O)OCC(=O)NC(c1ccccc1)c1ccccc1 | 1.27% (inactive) | 

Row | Compound | activity, negative = inhibition | Potency
27 | O=C(COC(=O)c1ccccc1C(=O)N1CCN(c2ccccc2)CC1)NCc1ccccc1 | 11.5% (inactive) | 
28 | COc1ccc(Br)cc1C(=O)NC(=S)Nc1cc(-c2nc3ccccc3[nH]2)ccc1C |  | 12.6 µM (active)
29 | COc1cc(/C=N/N=C(\N)c2nonc2N)cc(OC)c1OC | -1.07% (inactive) | 
30 | CCCn1c(=O)c2ccccc2n2c(SCC(=O)/C(C#N)=C(\C)N)nnc12 | 1.09% (inactive) | 
31 | O=C1CN(C(=O)COC(=O)c2cnc(Cl)c(Cl)c2)c2ccccc2N1 |  | 1.26 µM (active)
32 | Cc1nc(-c2ccccc2)sc1C(=O)/C=C/c1ccccc1 |  | 3.55 µM (active)
33 | CCCCNCc1ccc(SC)cc1 | -1.19% (inactive) | 
34 | CCCn1c(SCC(N)=O)nnc1C(C)C | 8.66% (inactive) | 
35 | O=C(CCc1ccccc1)NNc1ccc(F)cc1 | -1.27% (inactive) | 
36 | Cn1cnc([N+](=O)[O-])c1Nc1ccccc1O | 2.48% (inactive) | 
37 | COc1cc(-c2nn3c(-c4cccc(C)c4)nnc3s2)cc(OC)c1OC | 6.41% (inactive) | 
38 | CN1CCNC(=O)C1CC(=O)N1CC=C(c2ccc(F)cc2)CC1 (centres undefined) | 1.45% (inactive) | 
39 | C/C(=N\NC(=O)C(N)=O)c1ccc2c(c1)OCCO2 | 12.7% (inactive) | 
40 | O=C1C(=O)N(CCN2CCOCC2)C(c2ccccn2)/C1=C(/O)c1ccc(Cl)cc1 (centres undefined) |  | 12.6 µM (active)
41 | COc1ccc(S(=O)(=O)NC(CC(=O)NCc2ccccc2OC)c2ccco2)cc1 (centres undefined) |  | 10 µM (active)
42 | C/C(=N\NC(=O)c1nc(C)cc(C)n1)c1ccccc1 | 1.36% (inactive) | 
43 | CCOC(=O)CNC(=O)CSc1nnc(-c2cccc(OC)c2)n1CC | -1.64% (inactive) | 
44 | CC(Nc1ccccc1)c1cccnc1 (centres undefined) | 7.63% (inactive) | 
45 | O=C(NCCCN1CCN(Cc2ccccc2)CC1)C1CCN(S(=O)(=O)N2CCCC2)CC1 | -7.82% (inactive) | 
46 | O=C(CSc1nnc2scc(-c3ccc(F)cc3)n12)NCc1ccco1 | -5.13% (inactive) | 
47 | COc1ccc(C(=O)Nc2ccc3nc(N4CCCCC4)cc(C)c3c2)cc1OC | -13.5% (inactive) | 
48 | O=c1c2ccccc2nnn1CSc1nnnn1-c1ccccc1 | -10.9% (inactive) | 
49 | CC(C)(C)NC(=O)CSC(=Nc1ccccc1F)NC#N |  | 1.26 µM (active)
50 | CCc1ccc2ncc(C(=O)c3ccccc3)c(N3CCOCC3)c2c1 |  | 4.47 µM (active)
51 | CCOC(=O)N1CCN(CCC(=O)Nc2cc(OC)ccc2OC)CC1 | -8.02% (inactive) | 
52 | Cn1c2ccccc2c(=O)c2c(O)cccc21 | -8.54% (inactive) | 

Row | Compound | activity, negative = inhibition | Potency
53 | COC(=O)c1c(C)[nH]c(C)c1-c1ccc([N+](=O)[O-])cc1 | -6.22% (inactive) | 
54 | COCCNc1nc2nonc2nc1N(C)Cc1ccc(C)cc1 | -9.02% (inactive) | 
55 | NS(=O)(=O)c1ccc(NC(=S)NC(=O)c2cccnc2)cc1 | 3.62% (inactive) | 
56 | CCc1ccc(C(=O)OCC(=O)NCC(F)(F)F)cc1 | -2.12% (inactive) | 
57 | NC(=O)c1ccc(CN2CCC(Cc3ccccc3)CC2)cc1 | 6.52% (inactive) | 
58 | Cc1csc(NC(=S)Nc2cccc(Cl)c2)n1 | -11% (inactive) | 
59 | CC(C)c1ccc(N2CCN(C(=O)c3ccccc3NC(=O)/C=C(\C(=O)O)c3ccccc3)CC2)cc1 |  | 22.4 µM (active)
60 | Cc1ccc(SCC(=O)Nc2ccc3c(c2)OCCO3)cc1 | -11.8% (inactive) | 
61 | C/C(CCc1ccccc1)=N\NC(=O)c1ccc(CN2CCOCC2)cc1 |  | 25.1 µM (active)
62 | O=C(Nc1ccc(Br)c2cccnc12)c1ccc(Cn2cc([N+](=O)[O-])cn2)o1 | -4.37% (inactive) | 
63 | N/C(=N\S(=O)(=O)c1cc(C(F)(F)F)cc(C(F)(F)F)c1)c1cccs1 | -0.599% (inactive) | 
64 | COc1cc(CN2CCN(Cc3ccc(C)cc3)CC2)c([N+](=O)[O-])cc1OC |  | 17.8 µM (active)
65 | Cc1noc(C)c1COC(=O)COc1ccc(-c2ccccc2)cc1 | -3.27% (inactive) | 
66 | O=C(N/N=C/c1c(Cl)[nH]c2ccccc12)c1sc2ccccc2c1Cl | 0.733% (inactive) | 
67 | NC(=O)COC(=O)c1cc(S(=O)(=O)N2CCN(c3ccccc3)CC2)ccc1Cl | 2.01% (inactive) | 
68 | CCOc1ccc(CCNC(=O)C2=C(C)C(=O)OC23CCC(C)CC3)cc1OCC (centres undefined) | -3.39% (inactive) | 
69 | C/C=C(\C)C(=O)NCCN1C2=NC[C@H](Cc3ccc(O)cc3)N2C[C@@H]1Cc1ccc(OC)cc1 | 5.48% (inactive) | 
70 | O=C(COc1ccc(Cl)cc1[N+](=O)[O-])N1CCCCC1 | -2.25% (inactive) | 
71 | Cc1ccc(NC(=S)N2CCCC(c3ccccc3)=N2)cc1 | 0.55% (inactive) | 
72 | O=C(CSc1nc(-c2ccccc2)cs1)Nc1cccc([N+](=O)[O-])c1 | 5.7% (inactive) | 
73 | OCCC1CN(Cc2cccc(O)c2)CCN1CCc1ccccc1 (centres undefined) | 14.4% (inactive) | 
74 | O=C1OC(/C=C/c2ccccc2)=NC/1=C/c1ccco1 |  | 11.2 µM (active)
75 | O=C(NNS(=O)(=O)c1ccc(F)cc1)c1cnccn1 | 2.86% (inactive) | 
76 | CNC(=O)NC(=O)C(C)N1CCN(C/C=C/c2ccccc2)CC1 (centres undefined) | -7.23% (inactive) | 
77 | CN(C)S(=O)(=O)c1ccc(NC(=O)COC(=O)Cn2[nH]c(=O)c3ccccc3c2=O)cc1 |  | 28.2 µM (active)
78 | Cc1ccn(CC(=O)N2N=C(C(F)F)CC2(O)C(F)F)n1 (centres undefined) | 8.82% (inactive) | 

Row | Compound | activity, negative = inhibition | Potency
79 | O=C(CCc1ccccc1)Nc1ncc([N+](=O)[O-])s1 | 4.4% (inactive) | 
80 | Cc1cccc(C)c1NC(=O)N1CC=C(n2c(=O)[nH]c3ccccc32)CC1 |  | 6.31 µM (active)
81 | O=C(CSc1nnc(-c2ccc(NS(=O)(=O)c3ccccc3)cc2)o1)NCC1CCCO1 (centres undefined) | -1.79% (inactive) | 
82 | Cc1nn(CC2CC2)c(=O)n1N(C)c1ncc(C(F)(F)F)cc1Cl | 11.8% (inactive) | 
83 | CCc1cc2cc(OC)ccc2nc1SCC(=O)Nc1cc(OC)c(OC)cc1C(=O)O | -14.1% (inactive) | 
84 | O=C(Cc1ccc(Br)cc1)N1CCN(c2ccccn2)CC1 | 3.87% (inactive) | 
85 | CCOC(=O)CN1C(=O)C(O)(CC(=O)c2ccccn2)c2ccccc21 (centres undefined) |  | 0.224 µM (active)
86 | O=C(COc1cccc(F)c1)Oc1ccc(C(=O)c2ccccc2)cc1 |  | 28.2 µM (active)
87 | CC(=O)c1ccc(NC(=S)NC(=O)CC(C)C)cc1 | 13.6% (inactive) | 
88 | COc1cc(N2C(=O)c3ccccc3C2=O)c(Cl)cc1C(=O)OCC(=O)N1CCOCC1 | -4.16% (inactive) | 
89 | CC1(C)CC(=O)CC2(C1)NCC(c1ccccc1Cl)c1c2[nH]c2ccccc12 (centres undefined) | -4.55% (inactive) | 
90 | COc1ccc(CC(=O)NCc2nnc(SCC(=O)Nc3ncc(C)s3)n2C)cc1 | 23.4% (inactive) | 
91 | O=C(N/N=C/c1ccco1)c1ccc(C(=O)N/N=C/c2ccco2)o1 | -3.13% (inactive) | 
92 | O=C(Nc1ccn(Cc2ccccc2)n1)c1cccc(F)c1 | 5.72% (inactive) | 
93 | Cc1cc(C)c2cc(CN(Cc3cccs3)Cc3nnnn3CC3CCCO3)c(=O)[nH]c2c1 (centres undefined) |  | 11.2 µM (active)
94 | CC1CCN(C(=S)c2ccc(-c3ccc(Cl)cc3Cl)o2)CC1 |  | 28.2 µM (active)
95 | Cc1ccc(S(=O)(=O)Cn2nnnc2CN2CCN(Cc3ccc4c(c3)OCO4)CC2)cc1 | -8.22% (inactive) | 
96 | O=C(NCc1ccccc1Cl)C1CCN(S(=O)(=O)N2CCOCC2)CC1 | -1.99% (inactive) | 
97 | O=C(CC1CCCCC1)Nc1c2c(nn1-c1ccc(F)cc1)CS(=O)(=O)C2 |  | 7.94 µM (active)
98 | COc1cc(C(=O)N2CCOCC2)cc(OC)c1OC | 12.8% (inactive) | 
99 | COc1cc(-c2nnn(CC(=O)NCc3ccccc3)n2)cc(OC)c1OC | 3.6% (inactive) | 
100 | Cc1cc(C)c(S(=O)(=O)NCC2CCC(C(=O)NCc3ccc4c(c3)OCO4)CC2)c(C)c1 (centres undefined) |  | 28.2 µM (active)
101 | Cc1cc(C)cc(OCC(=O)Nc2nc3ccc([N+](=O)[O-])cc3s2)c1 | -5.6% (inactive) | 
102 | CC1(C)Cc2cccc(OCC(N)=O)c2O1 | 14.2% (inactive) | 
103 | CCn1c(CNS(=O)(=O)c2ccc(Cl)cc2)n[nH]c1=S | -6.02% (inactive) | 
104 | COc1ccc(-c2csc(NC(=O)c3ccc(N4C(=O)CCC4=O)cc3)n2)cc1OC | 5.15% (inactive) | 
